The entries come from a sample that favours hits as a whole.
ALR inh: inhibitors of human ALR sulfhydryl oxidase, primary screen, biochemical, H2O2 detection, HRP-luminol luminescence, single point | AID 485317, 2010 | FAD-linked sulfhydryl oxidase ALR (Homo sapiens), P55789 | hit rate 3.8% among 290,000 | inhibition, % (concentration not given with the values) | purified ALR, DTT oxidation;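 active = mean replicate inhibition above about 79%, with every replicate also reaching it, limit read from the data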
ERp5 inh: inhibitors of ERp5-driven insulin aggregation, primary screen, biochemical, turbidity, absorbance 650 nm, single point; Protein disulfide-isomerase A6 (Homo sapiens), Q15084; 90 min; inhibition, % at 9.99 µM; hit rate 0.05% among 350,000; AID 651711, 2012;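 active = mean replicate inhibition above about 25%, with every replicate also reaching it, limit read from the data, passing the limit was not always enough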
ARNT-TACC3 inh: disruptors of ARNT/TACC3 protein interaction, primary screen, biochemical, AlphaScreen, single concentration | inhibition, % at 9.99 µM | hit rate 0.66% among 390,000 | AlphaScreen His-ARNT PAS-B/GST-TACC3 binding, luminescence; TACC3 fragment carries E629A point mutation | Transforming acidic coiled-coil-containing protein 3 (Homo sapiens), Q9Y6A5;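 active = mean inhibition of replicates at least 50% and at least half of replicates each reaching 50%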
PDI turbidity: inhibitors of human PDI, primary screen, biochemical, turbidity, single point, plate reader; Protein disulfide-isomerase (Homo sapiens), P07237; PDI insulin aggregation turbidity, A650, 90 min; inhibition, % at 10 µM; hit rate 0.052% among 350,000; AID 588391, 2011;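 active = mean inhibition across replicates of 30% or more, whatever share of single replicates reach that level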
Target sequence (P07237 whole entry, looked up): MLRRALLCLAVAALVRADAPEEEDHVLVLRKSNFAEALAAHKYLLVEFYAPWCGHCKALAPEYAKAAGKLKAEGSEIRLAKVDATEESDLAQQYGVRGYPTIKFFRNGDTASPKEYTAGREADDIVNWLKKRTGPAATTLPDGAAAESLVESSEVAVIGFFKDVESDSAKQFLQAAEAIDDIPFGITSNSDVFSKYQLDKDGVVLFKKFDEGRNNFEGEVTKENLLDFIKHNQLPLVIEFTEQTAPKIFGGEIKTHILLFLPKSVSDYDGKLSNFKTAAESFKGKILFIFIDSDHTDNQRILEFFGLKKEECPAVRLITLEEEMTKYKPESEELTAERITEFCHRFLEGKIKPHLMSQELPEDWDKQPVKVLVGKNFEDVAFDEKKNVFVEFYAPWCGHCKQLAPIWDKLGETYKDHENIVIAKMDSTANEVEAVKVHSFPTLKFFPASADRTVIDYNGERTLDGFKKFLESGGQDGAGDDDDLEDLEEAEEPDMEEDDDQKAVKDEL
CendR NRP1 mod: modulators of CendR peptide binding to NRP-1, primary screen, biochemical, fluorescence polarization, uHTS; FAM-RPARPAR peptide binding to NRP-1; inhibition, % at 25 µM; hit rate 0.85% among 360,000; AID 602438, 2012;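 active = inhibition or corrected inhibition above about 18%, plus a signal ratio from 0.5 to 1.5, limit read from the data, passing the limit was not always enough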
PglD DTNB: C. jejuni PglD acetyltransferase inhibitors, primary screen, biochemical, DTNB colorimetric, single point; UDP-N-acetylbacillosamine N-acetyltransferase PglD (Campylobacter jejuni); purified PglD enzyme, DTNB colorimetric CoA detection; inhibition, % at 12.5 µM; hit rate 0.098% among 360,000; in the data active = inhibition above about 16%, passing the limit was not always enough
ARNT Alpha ctr: AlphaScreen signal interference compounds, dose response, artefact control for ARNT-TACC3 interaction inhibitor project, biochemical, luminescence, cherry-pick | hit rate 50% among 1,200 | shares compounds with ARNT-TACC3 inh | His-ARNT PASB-GST AlphaScreen artifact counter-screen | AC50, µM (series often up to 68 µM);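 active = every separate test run was called active for a drop in luminescence, with AC50 within twice the top valid dose, actives reach about 71 µM in these data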
Numbers stand for hits; i = inactive; nt = no result given.

SMILES	ALR inh	ERp5 inh	ARNT-TACC3 inh	PDI turbidity	CendR NRP1 mod	PglD DTNB	ARNT Alpha ctr
O=C(NCC(c1cccnc1)N1CCOCC1)c1ccc2c(c1)OCO2 (centres undefined)	nt	nt	i	i	i	i	nt
Oc1ccc(CNC2CCc3ccccc32)c2cccnc12 (centres undefined)	nt	nt	nt	nt	nt	nt	3.2µM
CC(=O)Nc1ccc2c(c1)C(=O)N(C)[C@H]1CC[C@@H](CC(=O)NCc3ccccc3)O[C@H]1CO2	nt	i	i	nt	nt	i	nt
COc1ccc(C(CC(=O)O)NC(=O)Cc2ccccc2)cc1OC (centres undefined)	i	nt	i	i	i	i	nt
COc1ccc(NC(=O)Nc2ccc3c(c2)CC(=O)N([C@H](C)CO)C[C@H](C)[C@H](CN(C)S(=O)(=O)c2ccc(F)cc2)O3)cc1	nt	i	i	nt	nt	i	nt
CCOC(=O)C(NC(=O)Nc1ccccc1)(OCC)C(F)(F)F (centres undefined)	i	nt	i	i	i	i	nt
CC(NC(=O)c1ccc2nc[nH]c2c1)c1ccccc1 (centres undefined)	i	i	i	i	i	nt	nt
O=Nc1ccc(O)c2ncccc12	i	i	57	i	i	nt	69µM
O=C(c1cc(-c2ccccc2)on1)N1CCC(N2CCCC2)CC1	nt	nt	nt	nt	nt	nt	i
COc1ccccc1S(=O)(=O)N(C)C[C@H]1OCc2ccccc2-c2c(n(C)c3ccccc23)C(=O)N([C@H](C)CO)C[C@@H]1C	nt	i	i	nt	nt	i	nt
Cc1cc(O)c(C(=O)/C=C/c2ccccc2O)c(=O)o1	i	i	i	i	i	i	nt
O=C(N/N=C/c1ccccc1O)C1SCCCS1	i	i	56	i	i	nt	i
COc1cc(/C=N/O)cc(Cl)c1OC	i	i	i	i	i	i	nt
Oc1cc(-c2ccncc2)cc2cccnc12	i	i	67.2	i	i	i	11.7µM
Nc1ccc2nc(-c3ccccn3)[nH]c2c1	nt	nt	46	i	i	i	45µM
CCCn1c(SCC(=O)Nc2ccc(F)c(Cl)c2)nc(O)cc1=O	nt	i	i	i	i	i	nt
Nc1ccccc1C(=O)N=Nc1[nH]c(N)c2ccccc12	i	i	62	i	i	nt	56µM
COc1ccc(/C=N/Nc2nncn2N)cc1Br	nt	i	55	i	i	i	i
COc1ccc(CNc2nc(-c3ccccn3)nnc2-c2ccccc2)cc1	nt	nt	nt	nt	nt	nt	1.7µM
COC(=O)c1ccc(NC(=S)Nc2ccccc2)cc1	i	i	i	i	i	i	nt
CCNC(=O)[C@H]1[C@H](CO)[C@H]2Cn3c(ccc(-c4ccc(F)cc4)c3=O)[C@H]2N1C(=O)Cc1cccnc1	nt	i	i	nt	nt	i	nt
COc1ccc(OC)c(-c2cc(C(=O)N3CCN(c4ncccn4)CC3)c3ccccc3n2)c1	i	nt	51	i	i	i	i
C[C@@H]1CCCCO[C@@H](CN(C)S(C)(=O)=O)[C@H](C)CN([C@@H](C)CO)C(=O)c2cc(NC(=O)c3ccncc3)ccc2O1	nt	nt	i	nt	nt	i	nt
CC(=O)C1=C(O)C(=O)N(c2ccc(Br)cn2)C1c1ccccc1[N+](=O)[O-] (centres undefined)	i	i	i	i	i	i	nt
Cc1ccccc1-c1nc2cc(N)ccc2o1	i	i	i	i	i	i	nt
SMILES	ALR inh	ERp5 inh	ARNT-TACC3 inh	PDI turbidity	CendR NRP1 mod	PglD DTNB	ARNT Alpha ctr
COCc1ccc(O)c2ncccc12	i	nt	75	i	i	i	16µM
C=CCn1c(Cc2csc(N)n2)nnc1SCC(=O)Nc1ccc(C(=O)OCC)cc1	i	nt	61	i	i	i	i
N/C(=N\OS(=O)(=O)c1ccc(Cl)cc1)c1ccccn1	nt	i	53	i	i	nt	i
Cc1ccc(S(=O)(=O)NCC[C@@H]2CC[C@@H](NC(=O)NC(C)C)[C@@H](CO)O2)cc1	nt	i	nt	nt	nt	i	nt
CC(=O)COC(=O)c1cc(-c2ccc(C)cc2)nc2ccccc12	i	i	i	i	i	i	nt
CN(C)CC(=O)N[C@@H]1C=C[C@H](CC(=O)NCCN2CCCCC2)O[C@@H]1CO	nt	i	i	nt	nt	i	nt
NC1=NN=C(N2N=C(c3ccccc3)CC2(O)C(F)(F)F)n2ncnc2C1 (centres undefined)	i	i	54	i	i	nt	i
CO[C@H]1CN(C)C(=O)c2cc(NC(=O)Nc3ccc(F)cc3)ccc2OC[C@H](C)NC[C@@H]1C	nt	i	i	nt	nt	i	nt
O=C(N/N=C/c1cc([N+](=O)[O-])ccc1O)c1ccncc1	i	i	57	i	i	nt	12µM
CCC(=O)NC(c1cc(Cl)c2cccnc2c1O)C(C)C (centres undefined)	i	i	54	i	i	i	69µM
CCOC(=O)c1ccc(NC(=O)Nc2ccc(F)cc2)cc1	i	nt	nt	i	i	i	nt
COc1cccc(/C=N/NC(=O)CNC(=O)c2ccncc2)c1O	91	i	56	i	i	i	i
Oc1ccc(CN2CCN(Cc3ccccc3)CC2)c2cccnc12	i	nt	65	i	i	i	6µM
N#CC1=C(N)Oc2c(ccc3cccnc23)C1c1ccccc1 (centres undefined)	i	i	57	i	i	i	71µM
CCOC(=O)c1c(C)[nH]c(N=Nc2cccc(C)c2)c1C	i	nt	36	i	i	i	21µM
C[C@H]1CCCCO[C@H](CN(C)C(=O)Nc2cccc3ccccc23)[C@@H](C)CN([C@@H](C)CO)C(=O)c2cc(NC(=O)NC3CCCCC3)ccc2O1	nt	i	i	nt	nt	i	nt
O=C(CCN1CCCCC1)N[C@@H]1CC[C@H](CCn2cc(-c3ccccc3)nn2)O[C@H]1CO	nt	i	i	nt	nt	i	nt
Cc1ccc(CNc2nc(-c3ccccn3)nnc2-c2ccccc2)cc1	nt	nt	nt	nt	nt	nt	1.5µM
